Reference: PubChem BioAssay AID492954 (National Center for Advancing Translational Sciences (NCATS), 2010)
Several values for one entry are separate records, joined by “and”; a condition that tells them apart may be missing. Equal entries are not always repeated. Records with an inconclusive call do not appear. Activity calls are given as the source filed them. The call rests on the fitted dose curve.

Experiment: Mouse Th17 T cell differentiation assay for inhibitors of ROR gamma transcriptional activity
Conditions: mouse naive CD4 T cells Th17, IL17a-GFP flow cytometry; series mostly up to 20 µM
From the text: NIH Molecular Libraries Probe Production Network [MLPCN] NIH Chemical Genomics Center [NCGC] MLPCN Grant: R03 DA026211-01 Assay Provider: Dan Littman, New York University Keywords: NIH Roadmap, MLPCN, MLI, MLSMR, qHTS, NCGC, qHTS, nuclear hormone receptor, retinoic acid-related orphan receptor, ROR gamma Assay Overview: The retinoic acid-related orphan receptor (ROR) gamma is a transcription factor that has a central role in the differentiation of Th17 cells, a subset of T helper cells that secrete the inflammatory cytokines IL-17a, IL-17f, and IL-22. Th17 cells have been implicated in graft versus host disease, autoimmune disease and asthma. ROR gamma is induced in naive T helper cells in the presence of TGF-beta combined with IL-6, IL-21, or IL-23, and thereafter directs the expression of the Th17 lineage cytokines. To confirm inhibition of ROR gamma, compounds were tested in a mouse Th17 T cell differentiation assay. Th17 differentiation was tracked by expression of a GFP reporter under the control of the endogenous IL-17a promoter using flow cytometry. Compounds that block ROR gamma activity prevent expression of the IL17a-GFP reporter.
Assay Protocol Summary: Cells from lymph nodes and spleens derived from six to eight week old IL17a-GFP mice (Biocytogen LLC) were used for T cell purification. B220- cells were isolated on an autoMACS Pro with bead depletion of B220+ cells (Miltenyi). Naive CD4+ T cell were further purified as TCRb+CD8- DAPI- CD19- CD4+CD25- CD62L+CD44low/Int by cell sorting on a FACSAria (BD). Cells were cultivated in an incubator at 37 C and 5% CO2 in RPMI 1640 medium (Invitrogen) supplemented with 10% (vol/vol) heat-inactivated FBS (Hyclone), penicillin-streptomycin, 2 mM glutamine and 0.1 mM nonessential amino acids. Cells were seeded on day 0 at a density of 0.4x10^5 cells per ml in 96-well plates coated with anti-CD3e (5 ug/ml) and anti-CD28 (10 ug/ml). Cells were cultured for 4-5 days in Th17 (TGFb (0.3 ng/ml), IL6 (20 ng/ml), anti-IFN-g, and anti-IL-4) condition. At day 1, compounds dissolved in DMSO were added. GFP expression was assayed on day 4 or 5 with DAPI- and PECy7-conjugated CD4+ cells. An LSR II (BD Biosciences) and FlowJo software (Tree Star) were used for flow cytometry. Keywords: NIH Roadmap, MLPCN, MLI, MLSMR, qHTS, NCGC, qHTS, nuclear hormone receptor, retinoic acid-related orphan receptor, ROR gamma

| Structure (SMILES) | Potency |
| --- | --- |
| COc1cc(O)c(C(CC(=O)N2CCCC(C)C2)c2ccccc2)c(OC)c1 (stereo not given) | inactive |
| COc1cc(OC)c(C(CC(=O)N2CC(C)CC(C)C2)c2ccc3c(c2)OCO3)c(OCC(N)=O)c1 (stereo not given) | inactive |
| COc1cc(O)c(C(CC(=O)N2CC(C)CC(C)C2)c2ccc(C)cc2)c(OC)c1 (stereo not given) | 500 nM (active) |
| COc1cccc(O)c1C(CC(=O)N1CCCC(C)C1)c1ccc2c(c1)OCO2 (stereo not given) | inactive |
| COc1ccc(C(CC(=O)N2CC(C)CC(C)C2)c2c(O)cc(OC)cc2OC)cc1 (stereo not given) | 400 nM (active) |
| COc1cc(O)c(C(CC(=O)N2CC(C)OC(C)C2)c2ccc3c(c2)OCO3)c(OC)c1 (stereo not given) | 800 nM (active) |
| COc1cc(O)c(C(CC(=O)N2CC(C)CC(C)C2)c2ccc(N(C)C)cc2)c(OC)c1 (stereo not given) | 400 nM (active) |
| COc1cc(O)c(C(CC(=O)N2CC(C)NC(C)C2)c2ccc3c(c2)OCO3)c(OC)c1 (stereo not given) | inactive |
| COc1cc(O)c(C(CC(=O)N2CC(C)CC(C)C2)c2ccc(O)cc2)c(OC)c1 (stereo not given) | 300 nM (active) |
| COc1cc(OC)c(C(CC(=O)N2CCCC(C)C2)c2ccc3c(c2)OCO3)c(OC)c1 (stereo not given) | 2000 nM (active) |
| COc1ccc(C(CC(=O)N2CCCC(C)C2)c2c(O)cc(OC)cc2OC)cc1 (stereo not given) | 5000 nM (active) |
| COCOc1cc(OC)cc(OC)c1C(CC(=O)N1CC(C)CC(C)C1)c1ccc2c(c1)OCO2 (stereo not given) | 1000 nM (active) |
| COc1ccc(C(CC(=O)N2CCCC(C)C2)c2c(O)cc(OC)cc2OC)c(OC)c1 (stereo not given) | inactive |
| COc1cc(O)c(C(CC(=O)N2CCC(C)CC2)c2ccc3c(c2)OCO3)c(OC)c1 (stereo not given) | inactive |
| COc1cc(O)c(C(CC(=O)N2CCCC(C(F)(F)F)C2)c2ccc3c(c2)OCO3)c(OC)c1 (stereo not given) | 7000 nM (active) |
| COc1cc(O)c(C(CC(=O)N2CC(C)CC(C)C2)c2ccc3c(c2)OCCO3)c(OC)c1 (stereo not given) | 300 nM (active) |
| COc1cc(O)c(C(CC(=O)N2C[C@H](C)C[C@H](C)C2)c2ccc3c(c2)OCO3)c(OC)c1 (stereo not given in full) | 400 nM (active) |
| COc1ccc(C(CC(=O)N2CCCC(C)C2)c2ccc3c(c2)OCO3)c(O)c1 (stereo not given) | inactive |
| COc1cc(O)c(C(CC(=O)N2CC(C)CC(C)C2)c2ccc3c(c2)OCO3)c(OC)c1 (stereo not given) | 500 nM (active) and 700 nM (active) |
| COc1cc(OC)c(C(CC(=O)N2CC(C)CC(C)C2)c2ccc3c(c2)OCO3)c(OC)c1 (stereo not given) | 800 nM (active) |
| COc1cc(O)c(C(CC(=O)N2CCCC(C)C2)c2ccc(C)cc2)c(OC)c1 (stereo not given) | 4000 nM (active) |
| COc1cc(OC)c(C(CC(=O)N2CC(C)CC(C)C2)c2ccc3c(c2)OCO3)c(OCC#N)c1 (stereo not given) | 3000 nM (active) |
| COc1cc(O)c(C(CC(=O)N2CCCC(C)(C)C2)c2ccc3c(c2)OCO3)c(OC)c1 (stereo not given) | 6000 nM (active) |
| COc1cc(O)c(C(CC(=O)N2CCCC(C)C2)c2ccccc2C)c(OC)c1 (stereo not given) | inactive |
| COc1cc(O)c(C(CC(=O)N2CCCC(C)C2)c2cccs2)c(OC)c1 (stereo not given) | 6000 nM (active) |
